This is part of a sample that, as a whole, favours compounds with a hit. Of some 79,000 tested, about 15% had one in any assay. The source made the active and inactive calls. No stated cut-off is given here; in the data, active means growth inhibition above about 70%; inactive means the rest.
Key:
[1] = NCI Yeast Anticancer Drug Screen. Data for the rad50 strain (AID 155);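 further: 0% = growth of vehicle-only cultures of the same strain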; details: S. cerevisiae rad50 strain growth inhibition; at 50.0 µM; hits give high values
In short: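 DNA repair mutant yeast, compound exposure, growth read-out; inhibition is taken relative to vehicle.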

[2] = NCI Yeast Anticancer Drug Screen. Data for the mec2-1 strain (AID 157); details: S. cerevisiae mec2-1 strain, at 50.0 µM, hits give high values
In short: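 Test agents were screened against the mec2-1 yeast strain, with defined DNA repair or cell cycle alteration. Growth was scored as inhibition against vehicle-only controls.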

[3] = NCI Yeast Anticancer Drug Screen. Data for the sgs1 mgt1 strain (AID 161);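 further: 0% = growth of cultures given vehicle only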; details: S. cerevisiae sgs1 mgt1 strain, at 50.0 µM, hits give high values
In short: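 Read-out: growth inhibition vs vehicle controls. Cells: mutant yeast strain deficient in DNA damage repair.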

[4] = NCI Yeast Anticancer Drug Screen. Data for the cln2 rad14 strain (AID 165);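 further: 0% = growth equal to vehicle treated cultures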; details: S. cerevisiae cln2 rad14 strain, at 50.0 µM, hits give high values
In short: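 Growth of compound-exposed yeast (cln2 rad14 genotype) measured and expressed as inhibition relative to vehicle.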

[5] = NCI Yeast Anticancer Drug Screen. Data for the bub3 strain (AID 167); details: S. cerevisiae bub3 mutant strain, at 50.0 µM, hits give high values
In short: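 In this screen, a yeast mutant lacking normal mitotic checkpoint function is challenged with compound. Relative growth versus vehicle gives the inhibition value.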

[6] = NCI Yeast Anticancer Drug Screen. Data for the mlh1 rad18 strain (AID 175); details: S. cerevisiae mlh1 rad18 strain growth inhibition; at 50.0 µM; hits give high values
In short: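 In this whole-cell yeast screen, a strain with altered DNA damage repair is challenged with compound, and its growth is measured against matched vehicle-treated controls.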

Measured: growth inhibition

COc1cc(N2C(=O)CSC2=S)cc(OC)c1OC
inactive: [1] 21.3% | [2] 12.3% | [3] 61.8% | [4] 25.4% | [5] 33.8% | [6] 23.4%

CC(C)(CN1C(=O)C(Cl)=C(Cl)C1=O)CN1C(=O)C(Cl)=C(Cl)C1=O
inactive: [1] 1.7% | [2] -5.6% | [3] 6.3% | [4] -20.8% | [5] -5.8% | [6] 9.2%

COC(=O)c1cc(C(=O)O)c(=O)n2ccccc12
inactive: [1] 23% | [2] 50% | [3] 32.1% | [4] 53.2% | [5] 35.2% | [6] 41.5%

CC1CC(C)OC(c2ccccc2)O1 (stereo unspecified)
inactive: [1] 19.1% | [2] -1.5% | [3] -2.7% | [4] -20.1% | [5] -5% | [6] 19.7%

CC(C)(C)OC(=O)N(CCCCN(CCCNC(=O)C(F)(F)F)C(=O)OC(C)(C)C)CCCNC(=O)C(F)(F)F
inactive: [1] -14.9% | [2] 4.75% | [3] -14.3% | [4] 3.15% | [5] 4.6% | [6] -32%

COc1ccc(C2CN=NN2c2ccc([N+](=O)[O-])cc2)cc1 (stereo unspecified)
inactive: [1] -18.4% | [2] -16.6% | [3] -9.15% | [4] 28.2% | [5] 46.1% | [6] -18%

O=C(O)c1cc(N2C(=O)c3ccc4c5ccc6c7c(ccc(c8ccc(c3c48)C2=O)c75)C(=O)N(c2ccc(O)c(C(=O)O)c2)C6=O)ccc1O
inactive: [1] -8.4% | [2] 10% | [3] 3.2% | [4] 34% | [5] 1.65% | [6] 26.3%

Cc1cccc([Si](c2ccccc2)(c2ccccc2)c2ccccc2)c1
inactive: [1] -3.7% | [2] -6.35% | [3] -9.2% | [4] -0.75% | [5] -21.6% | [6] 8.8%

CCCCN(CCCC)c1ccc(S(=O)(=O)c2ccc(N(CCCC)CCCC)cc2)cc1
inactive: [1] 19.1% | [2] 4.95% | [3] 9.4% | [4] 30.4% | [5] -2.35% | [6] 18.6%

O=S(=O)(O)c1cc2cc(S(=O)(=O)O)c(O)cc2cc1O
inactive: [1] -20.6% | [2] -7.55% | [3] -1.35% | [4] 3.55% | [5] -0.25% | [6] -7.9%

COc1cccc(C2CC(C)(O)Oc3cc4c(cc32)OCO4)c1O (stereo unspecified)
inactive: [1] 9.15% | [2] -8.25% | [3] -9.45% | [4] 12.1% | [5] 23.3% | [6] 6.65%

CCOC(=O)C1(C)CCc2sc(N)c(C#N)c21 (stereo unspecified)
inactive: [1] -29.2% | [2] -2.4% | [3] 3.75% | [4] -10.8% | [5] 2.8% | [6] -8.5%

CCCCNCC(=O)Nc1ccc(C(=O)OC(C)C)cc1
inactive: [1] -1.9% | [2] -18.1% | [3] -5.95% | [4] -35.3% | [5] 10.8% | [6] -1.75%

CCN1CCCC(C#N)(c2ccccc2)CC1 (stereo unspecified)
inactive: [1] 14.1% | [2] 7.45% | [3] 14.5% | [4] 8.9% | [5] 3.2% | [6] -4.1%

NC(=O)/N=C/NC(N)=O
inactive: [1] 21.6% | [2] -14.3% | [3] 21.8% | [4] -5.3% | [5] -24.5% | [6] 2.65%

CCC1(CN(C)C)CC/C(=C\c2ccc(OC)c(OC)c2)C1=O (stereo unspecified)
inactive: [1] 13.2% | [2] 0% | [3] -1.25% | [4] 15.9% | [5] 7.8% | [6] 25.2%

CCC(C)(O)C(=O)O (stereo unspecified)
inactive: [1] 9.8% | [2] -9.4% | [3] -32.4% | [4] -4.75% | [5] -13.3% | [6] -15.2%

Cc1nc(-n2nc(-c3ccccc3)cc2-c2ccccc2)sc1C(=O)CC(=O)C(=O)Nc1ccc(Cl)c(Cl)c1
inactive: [1] 6.15% | [2] -5.55% | [3] 24.6% | [4] 13.8% | [5] 48.5% | [6] 24.8%

Cc1ccc(C(C)C)cc1OC(=O)NC1CCCCC1
inactive: [1] -4% | [2] 9.3% | [3] 9.9% | [4] -13.2% | [5] -23.4% | [6] -0.6%

CCOC(=O)C(Cc1ccccc1Cl)(NC(C)=O)C(=O)OCC
inactive: [1] 2.1% | [2] -7.95% | [3] -0.35% | [4] -10.2% | [5] 11.8% | [6] -20.1%

COc1ccc(-c2nc(N)nc3c2CN(CCC(=O)O)C3=O)cc1
inactive: [1] 0.9% | [2] -18.2% | [3] 12% | [4] -8.6% | [5] 7.45% | [6] 3.9%

Cc1ccc(SC(=O)N2C(=S)NC(=NC3CCCCC3)C23CCCCC3)cc1
inactive: [1] -14% | [2] -9.05% | [3] -4.05% | [4] -41.3% | [5] -32.5% | [6] -24.5%

C=CCC(C(=C)C)(C(=O)OCC)C(=O)OCC
inactive: [1] -23.4% | [2] -24.6% | [3] -32.6% | [4] -6.8% | [5] -25.4% | [6] -31.9%

O=C(Nc1ccccc1[N+](=O)[O-])Oc1ccc(-c2ccccc2)cc1
inactive: [1] 9.05% | [2] 5.75% | [3] 9.05% | [4] -7.65% | [5] 46.4% | [6] -28.9%

C/C(N=NC(=S)N1CC(C)OC(C)C1)=C1\C=CC=CN1O (stereo unspecified)
inactive: [1] -7.3% | [2] -2.15% | [3] 11.8% | [4] 12.3% | [5] 13.8% | [6] 8.85%

Cc1c(C)n(S(=O)(=O)c2ccccc2)c2ccccc12
inactive: [1] 20.6% | [2] 10.4% | [3] 21.4% | [4] 27.9% | [5] 13.2% | [6] 27.4%

CC(=O)NCc1cccc[n+]1[O-]
inactive: [1] 14.8% | [2] -12% | [3] -3.8% | [4] -59.3% | [5] -6.85% | [6] -7.2%

CCCCCC(=O)OC(C)COc1ccccc1 (stereo unspecified)
inactive: [1] 20.6% | [2] 22.7% | [3] 20.8% | [4] -10.8% | [5] 30.9% | [6] 28.6%

Cn1c2ccccc2n2c(=O)c(-c3ccc(Cl)cc3)nnc12
inactive: [1] -4.95% | [2] 10.9% | [3] -5.15% | [4] -6.15% | [5] -11.2% | [6] -35.4%

Cc1cc2c(c(C(=O)NCCC(=O)O)c1)Oc1c(cc(C)cc1C(=O)NCCC(=O)O)S2
inactive: [1] -26.9% | [2] -13.6% | [3] -8.2% | [4] 3.95% | [5] -44.1% | [6] -2.65%

CN(C)N=Nc1ccc(C(=O)NC(Cc2ccccc2)C(=O)O)cc1 (stereo unspecified)
inactive: [1] 1.45% | [2] -4.1% | [3] 3.2% | [4] 0.55% | [5] 3.3% | [6] 6.45%

CN1C(=O)C(O)(CC(=O)c2ccccc2)c2ccccc21 (stereo unspecified)
inactive: [1] 0.15% | [2] 17.7% | [3] 3.3% | [4] -23.9% | [5] 23.4% | [6] -5.65%

O=C(O)c1ccc(SSc2ccc(C(=O)O)cn2)nc1
inactive: [1] 9.9% | [2] 19.1% | [3] -13.3% | [4] -8.5% | [5] 6.7% | [6] 14.9%

Cc1nc2ccc(-c3ccccc3)cc2nc1C
inactive: [1] -9.25% | [2] 5.7% | [3] -20.9% | [4] 4.45% | [5] -5.05% | [6] 3.7%

O=C1OC(c2ccccc2)=N/C1=C\c1cc2c(cc1Cl)OCO2
inactive: [1] 4.05% | [2] 11.7% | [3] 16.1% | [4] -25.3% | [5] -5.7% | [6] 20.1%

CN(C)C(=O)CCOc1ccccc1
inactive: [1] 0.55% | [2] -12.6% | [3] -18.9% | [4] -56.3% | [5] -7.05% | [6] -7.2%

CCNC(=O)CCC(NS(=O)(=O)c1ccc(NC(=O)c2ccc(Cl)cc2)cc1)C(=O)O (stereo unspecified)
inactive: [1] 0.8% | [2] -4.95% | [3] -26% | [4] -4.6% | [5] 0.1% | [6] -1.9%

O=C(O)CC(CC(=O)O)c1ccc(F)cc1
inactive: [1] -2% | [2] 0.95% | [3] -10.2% | [4] -2.35% | [5] 2.05% | [6] -8.5%

CC(C)(Cl)C1CCC(CC(Cl)(Cl)Cl)CC1 (stereo unspecified)
inactive: [1] 5.3% | [2] -16.4% | [3] 0.6% | [4] -26.9% | [5] 11.9% | [6] 9.75%

Cc1ccc(S(=O)(=O)C(CC(=O)O)c2ccccc2)cc1 (stereo unspecified)
inactive: [1] 0.35% | [2] 0.15% | [3] 6.15% | [4] 4.15% | [5] 1.7% | [6] 4.2%

OCCSC1CCCCC1
inactive: [1] 12.1% | [2] 6.35% | [3] -1.55% | [4] 0.1% | [5] -16.1% | [6] 1.5%
